# Laboratory results published in the supplement of paper PMC9262897, “Low-cost anti-mycobacterial drug discovery using engineered E. coli” (Nature Communications, 2022).
# Where a name gives a salt, the structure may show the parent alone. ± gives the standard deviation of the averaged measurements.
# Assays:
# Experiment in all cases: growth (OD600 after 10 h); higher = more growth (less inhibition)
# [1] = tested on: E. coli TESEC Alr+ wild-type control; conditions: compound 0.1 mM; raw OD600 reference: median of DMSO wells 0.241, cell-free background 0.041
# Experimental: (§1)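 TESEC Mtb Alr E. coli, or the Alr+ wild-type control, in 384-well plates with Prestwick library compounds at 0.1 mM and 1% DMSO, across arabinose induction levels of 1E3 to 1E7 nM. Growth is read as OD600 after 10 h at 37 °C in triplicate biological replicates.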
# [2] = tested on: E. coli TESEC Mtb Alr; conditions: compound 0.1 mM
# Experimental: as §1
# [3] = tested on: E. coli TESEC Mtb Asd; conditions: compound 0.1 mM
# Experimental: (§2)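 TESEC E. coli strains in which the native enzyme is deleted and replaced by arabinose-inducible Mtb Asd, DapB, CysH or TrpD, each grown in its selective medium. Strains were screened against the Prestwick library at 0.1 mM and 1% DMSO in 384-well format at low and high arabinose induction. Growth is read as OD600 after 10 h in triplicate.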
# [4] = tested on: E. coli TESEC Mtb DapB; conditions: compound 0.1 mM
# Experimental: as §2
# [5] = tested on: E. coli TESEC Mtb Alr; conditions: compound 0.1 mM; remark: listed apart in the source
# Experimental: (§3)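 TESEC Mtb Alr E. coli (ΔaraC ΔtolC ΔentC Δalr ΔdadX, arabinose-inducible Mtb Alr) or the Alr+ wild-type control strain, grown in defined M9-fructose medium without D-alanine in 96-well plates with Prestwick library compounds at 0.1 mM and 1% DMSO. Low Alr induction is 0.1 µM arabinose and high induction is 10 mM arabinose.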
# [6] = tested on: E. coli TESEC Alr+ wild-type control; conditions: compound 0.1 mM; raw OD600 reference: median of DMSO wells 0.49, cell-free background 0.052
# Experimental: as §3
# [7] = arabinose 1000 nM, raw OD600 reference: median of DMSO wells 0.294, cell-free background 0.041
# [8] = arabinose 10000 nM, raw OD600 reference: median of DMSO wells 0.264, cell-free background 0.041
# [9] = arabinose 100000 nM, raw OD600 reference: median of DMSO wells 0.201, cell-free background 0.041
# [10] = arabinose 1000000 nM, raw OD600 reference: median of DMSO wells 0.193, cell-free background 0.041
# [11] = arabinose 10000000 nM, raw OD600 reference: median of DMSO wells 0.146, cell-free background 0.041
# [12] = arabinose induction (level): High, raw OD600 reference: median of DMSO wells 0.331, cell-free background 0.041
# [13] = arabinose induction (level): Low, raw OD600 reference: median of DMSO wells 0.417, cell-free background 0.041
# [14] = arabinose induction (level): High, raw OD600 reference: median of DMSO wells […], cell-free background 0.041
# [15] = arabinose induction (level): Low, raw OD600 reference: median of DMSO wells 0.227, cell-free background 0.041
# [16] = arabinose 100 nM, raw OD600 reference: median of DMSO wells 0.413, cell-free background 0.052
# [17] = arabinose 10000000 nM, raw OD600 reference: median of DMSO wells […], cell-free background 0.052
Structure (SMILES),growth [1],"growth [2, 7]","growth [2, 8]","growth [2, 9]","growth [2, 10]","growth [2, 11]","growth [3, 12]","growth [3, 13]","growth [4, 14]","growth [4, 15]","growth [5, 16]","growth [5, 17]",growth [6]
NCC1(CC(=O)O)CCCCC1 [Gabapentin],0.255 ± 0.0094,0.324 ± 0.013,0.281 ± 0.011,0.215 ± 0.021,0.184 ± 0.003,0.156 ± 0.0041,0.478 ± 0.023,0.399 ± 0.044,0.215 ± 0.016,0.278 ± 0.045,0.401 ± 0.02,0.325 ± 0.022,
C[C@@H]1C[C@@H]([C@H](O)CC2CC(=O)NC(=O)C2)C(=O)[C@@H](C)C1 [Cycloheximide],0.25 ± 0.014,0.314 ± 0.018,0.268 ± 0.006,0.195 ± 0.009,0.186 ± 0.011,0.157 ± 0.0081,0.469 ± 0.0092,0.443 ± 0.042,,,0.394 ± 0.033,0.33 ± 0.013,
COc1ccc(C(CN(C)C)C2(O)CCCCC2)cc1 (stereo not drawn) [Venlafaxine],0.219 ± 0.015,0.301 ± 0.016,0.251 ± 0.01,0.185 ± 0.013,0.178 ± 0.0042,0.137 ± 0.0036,0.436 ± 0.066,0.459 ± 0.032,,,0.415 ± 0.0048,0.338 ± 0.025,
CNC(C)(C)Cc1ccccc1 [Mephentermine hemisulfate],0.247 ± 0.0094,0.303 ± 0.018,0.274 ± 0.0032,0.224 ± 0.012,0.193 ± 0.0098,0.138 ± 0.0038,0.273 ± 0.036,0.433 ± 0.033,,,0.402 ± 0.0066,0.381 ± 0.03,
CC(Cc1ccccc1)NCCC(c1ccccc1)c1ccccc1 (stereo not drawn) [Prenylamine lactate],0.04013 ± 0.00032,0.03927 ± 0.00035,0.0394 ± 0.0001,0.0405 ± 0.001,0.0393,0.0397 ± 0.00052,0.0468 ± 0.00058,0.0471 ± 0.00089,,,0.276 ± 0.19,0.0499 ± 0.00064,
CN1[C@@H]2CC[C@H]1C[C@@H](OC(=O)C(CO)c1ccccc1)C2 (stereo partly drawn) [Atropine sulfate monohydrate],0.234 ± 0.0026,0.299 ± 0.0088,0.25 ± 0.0043,0.253 ± 0.012,0.182 ± 0.0059,0.149 ± 0.011,0.339 ± 0.053,0.421 ± 0.081,,,0.41 ± 0.019,0.357 ± 0.014,0.418 ± 0.017
CNC(=O)Oc1ccc2c(c1)[C@]1(C)CCN(C)[C@@H]1N2C [Eserine hemisulfate salt],0.229 ± 0.0049,0.289 ± 0.0076,0.251 ± 0.003,0.203 ± 0.025,0.184 ± 0.0065,0.139 ± 0.008,0.328 ± 0.037,0.408 ± 0.048,,,0.409 ± 0.017,0.366 ± 0.01,0.423 ± 0.028
"NCC(CC(=O)O)c1ccc(Cl)cc1 (racemic) [Baclofen (R,S)]",0.248 ± 0.011,0.299 ± 0.0066,0.2703 ± 0.0017,0.22 ± 0.029,0.189 ± 0.0083,0.15 ± 0.007,0.392 ± 0.032,0.422 ± 0.029,,,0.408 ± 0.0092,0.361 ± 0.026,
CN[C@@H]1[C@@H](O)[C@@H](O[C@@H]2[C@@H](O)[C@H](O[C@H]3O[C@H](CN)CC[C@H]3N)[C@@H](N)C[C@H]2N)OC[C@]1(C)O.CN[C@@H]1[C@@H](O)[C@@H](O[C@@H]2[C@@H](O)[C@H](O[C@H]3O[C@H]([C@@H](C)N)CC[C@H]3N)[C@@H](N)C[C@H]2N)OC[C@]1(C)O.CN[C@@H]1[C@@H](O)[C@@H](O[C@@H]2[C@@H](O)[C@H](O[C@H]3O[C@H]([C@@H](C)NC)CC[C@H]3N)[C@@H](N)C[C@H]2N)OC[C@]1(C)O [Gentamicine sulfate],0.0458 ± 0.00049,0.04643 ± 0.00025,0.0414 ± 0.00061,0.0505 ± 0.0026,0.0448 ± 0.00064,0.075 ± 0.001,0.134 ± 0.021,0.0693 ± 0.0051,,,0.191 ± 0.13,0.0981 ± 0.037,
CCN(CC)C(C)C(=O)c1ccccc1 (stereo not drawn) [Amfepramone hydrochloride],0.25 ± 0.0034,0.259 ± 0.051,0.261 ± 0.014,0.179 ± 0.027,0.187 ± 0.0038,0.141 ± 0.0089,0.256 ± 0.064,0.447 ± 0.047,,,0.411 ± 0.0098,0.325 ± 0.016,0.556 ± 0.038
C[C@]12COC(=O)C[C@@H]1CC[C@@H]1[C@@H]2CC[C@@]2(C)[C@H]1CC[C@]2(C)O [Oxandrolone],0.157 ± 0.0027,0.189 ± 0.0087,0.232 ± 0.0096,0.126 ± 0.0067,0.105 ± 0.005,0.12 ± 0.0015,0.148 ± 0.0058,0.319 ± 0.033,,,0.42 ± 0.0079,0.246 ± 0.019,0.435 ± 0.042
C[C@@H]1CN([C@H]2CC[C@](C#N)(c3ccc(F)cc3)CC2)CC[C@]1(C(=O)O)c1ccccc1 [Levocabastine hydrochloride],0.215 ± 0.0053,0.274 ± 0.0041,0.271 ± 0.017,0.171 ± 0.011,0.154 ± 0.0044,0.154 ± 0.0047,0.212 ± 0.033,0.384 ± 0.03,0.192 ± 0.0051,0.265 ± 0.029,0.404 ± 0.017,0.321 ± 0.022,
C[N+]1(C)[C@@H]2CC[C@H]1C[C@@H](OC(=O)C(CO)c1ccccc1)C2 (stereo partly drawn) [Methylatropine nitrate],0.232 ± 0.013,0.283 ± 0.017,0.247 ± 0.0037,0.206 ± 0.0059,0.2 ± 0.007,0.14 ± 0.0059,0.286 ± 0.02,0.438 ± 0.022,,,0.391 ± 0.011,0.355 ± 0.012,
C(#CCN1CCCC1)CN1CCCC1 [Tremorine dihydrochloride],0.275 ± 0.0094,0.317 ± 0.011,0.27 ± 0.005,0.239 ± 0.013,0.194 ± 0.0086,0.162 ± 0.008,0.425 ± 0.059,0.464 ± 0.029,,,0.415 ± 0.018,0.375 ± 0.023,
